Reference: PubChem BioAssay
Records with an inconclusive call do not appear. Active and inactive are the calls of the source.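 The calls were made as follows, unless noted: active = at least 20% inhibition of 6-phosphogluconate dehydrogenase activity; inactive = the rest.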

Key:
[1] = stimulators of insulin release from INS-1E, primary screen, cell-based, 5 mM glucose, NPC library (AID 1117329;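 active = compound raises insulin release from rat beta cells at 5 mM glucose, no numeric limit stated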); details: rat INS-1E insulin secretion, at 10 µM, stronger effect = higher value
[2] = growth inhibition of GSK3B-pretreated HCT116 cells – cell-based, CellTiter-Glo, 0.2 to 20 µM (AID 1117336;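 active = compounds lowering colon cancer cell viability after pretreatment blocking the GSK3B kinase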); details: HCT116 viability after GSK3B inhibitor, at 20 µM, stronger effect = higher value
[3] = inhibition of endothelial tube formation, primary screen, imaging, VEGF stimulated, CD31 staining, tube area, NPC library (AID 1117340;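 active = compound that reduces growth-factor-driven endothelial tube area in a mixed cell culture, no cutoff stated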); details: VEGF-stimulated ADSC/ECFC co-culture, at 10 µM, stronger effect = higher value
[4] = GLP1 release stimulators, primary, NCI-H716, NPC library (AID 1117341;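 active = compound raises GLP1 secretion from the human gut endocrine cells, with no numeric limit stated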); details: NCI-H716 cells, at 10 µM, stronger effect = higher value
[5] = HCT116 colon cancer cell growth inhibition, primary screen, CellTiter-Glo luminescence, NPC library (AID 1117342;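 active = compounds that lower survival of HCT116 colon cancer cells in the luminescence readout, no numeric limit stated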); details: at 20 µM (top of the series)
[6] = reduced SW480 viability measured with CellTiter-Glo, NPC library, primary (AID 1117343;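 active = compounds that lower viability of the colon cancer cells in the luminescence readout, with no numeric limit stated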); details: CellTiter-Glo luminescence; at 20 µM (top of the series)
[7] = NPC library primary testing for decreased DLD-1 cell viability via CellTiter-Glo (AID 1117346;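 active = compounds that lower survival of DLD-1 colon cancer cells in the luminescence readout, no cutoff given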); details: DLD-1 viability, CellTiter-Glo luminescence; at 20 µM (top of the series)
[8] = target: 6-phosphogluconate dehydrogenase, decarboxylating (Homo sapiens) (UniProt P52209); test: inhibition of human phosphogluconate dehydrogenase – biochemical, recombinant enzyme, NADPH absorbance, primary screen (AID 1159550); details: recombinant 6PGD, NADPH absorbance 341 nm; at 10 µM; stronger effect = higher value
6-phosphogluconate dehydrogenase, decarboxylating (Homo sapiens), sequence (P52209 whole entry, looked up): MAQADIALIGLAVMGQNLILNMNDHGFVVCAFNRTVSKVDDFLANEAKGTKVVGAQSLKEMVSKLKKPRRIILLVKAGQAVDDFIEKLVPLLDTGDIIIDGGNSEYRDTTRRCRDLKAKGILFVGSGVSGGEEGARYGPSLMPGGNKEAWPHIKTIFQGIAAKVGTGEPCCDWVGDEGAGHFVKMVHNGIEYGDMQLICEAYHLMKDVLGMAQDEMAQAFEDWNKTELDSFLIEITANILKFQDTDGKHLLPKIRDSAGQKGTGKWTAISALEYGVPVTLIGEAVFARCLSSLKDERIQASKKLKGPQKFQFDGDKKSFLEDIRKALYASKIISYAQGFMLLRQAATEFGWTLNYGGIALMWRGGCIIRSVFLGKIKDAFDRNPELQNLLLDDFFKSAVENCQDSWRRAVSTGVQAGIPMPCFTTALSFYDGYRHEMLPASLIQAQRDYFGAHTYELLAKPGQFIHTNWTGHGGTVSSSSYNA

[9] = EMT-state selective cytotoxicity in co-culture – imaging, PC-3E GFP, TEM4-18 mCherry, primary screen (AID 1345086;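 active = compounds killing one labelled cell type while sparing the other, by normalised counts and ratio limits, not self-fluorescent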;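 as to all read-outs here: cells exposed to compound for 72 h before imaging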;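 as to red/green cell ratio (normalised): normalised mesenchymal count divided by normalised epithelial count so high means epithelial killing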); details: PC-3E GFP / TEM4-18 mCherry co-culture, imaging cell counts, at 1 µM; for red/green cell ratio (normalised): actives lie on both sides, counts scaled to control wells, 1 = unselective
[10] = modulation of C. elegans fzo-1 (AID 1259413; call rule not given here;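 also: fzo-1 mutant C. elegans worms in liquid wells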); details: C. elegans fzo-1 modulator screen, mean read-out; stronger effect = higher value
[11] = viability loss in pontine glioma line – cell-based, SU-DIPG-XVII, MIPE5.0, CellTiter-Glo, qHTS, dose response (AID 1347060; cut-off not given, nearly all actives have AC50 up to about 26 µM;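 also: cells exposed to compound for 48 hours before viability readout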); details: CellTiter-Glo ATP luminescence
[12] = viability loss in pontine glioma line – cell-based, SU-DIPG-XIII, MIPE4.0, CellTiter-Glo, qHTS, dose response (AID 1347061; cut-off not given, nearly all actives have AC50 up to about 37 µM;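 also: cells exposed to compound for 48 hours before readout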); details: CellTiter-Glo ATP luminescence
[13] = viability loss in pontine glioma line – cell-based, JHH-DIPG-1, MIPE4.0, CellTiter-Glo, qHTS, dose response (AID 1347062; cut-off not given, nearly all actives have AC50 up to about 27 µM); details: JHH-DIPG-1 viability, CellTiter-Glo ATP luminescence
[14] = viability loss in pontine glioma line – cell-based, SU-DIPG-IV, MIPE4.0, CellTiter-Glo, qHTS, dose response (AID 1347063; cut-off not given, nearly all actives have AC50 up to about 30 µM;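 also: compound exposure lasted 48 hours before the viability readout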); details: CellTiter-Glo ATP luminescence
[15] = measured here: epithelial PC-3E GFP cell survival
[16] = measured here: mesenchymal TEM4-18 mCherry cell survival

SMILES: CCCCC(CC)CN=C(N)NC(N)=NCCCCCCN=C(N)NC(N)=NCC(CC)CCCC (stereo not given)
- insulin secretion stimulation [1]: 22.3% (active)
- viability decrease [2]: 99.1% (active)
- tube area decrease [3]: 108% (active)
- GLP1 secretion stimulation [4]: 0% (inactive)
- inhibition of viability [5]: 99.6% (active)
- viability decrease (inhibition) [6]: 97% (active)
- viability decrease (inhibition) [7]: 102% (active)
- inhibition [8]: -3.86% (inactive)
- red/green cell ratio (normalised) [9]: 0.85 (inactive)
- normalised cell number [9, 15]: 1.19
- normalised cell number [9, 16]: 1.01

SMILES: Cc1ccsc1/C=C/C1=NCCCN1C
- insulin secretion stimulation [1]: 0.2% (inactive)
- viability decrease [2]: -25.2% (inactive)
- tube area decrease [3]: -9.8% (inactive)
- GLP1 secretion stimulation [4]: -0.1% (inactive)
- inhibition of viability [5]: 39.5% (inactive)
- viability decrease (inhibition) [6]: 90.9% (active)
- viability decrease (inhibition) [7]: 87.6% (active)
- inhibition [8]: 5.11% (inactive)
- red/green cell ratio (normalised) [9]: 1.28 (inactive)
- normalised cell number [9, 15]: 1.08
- normalised cell number [9, 16]: 1.38

SMILES: O=C(CCCCC(=O)Nc1c(I)cc(I)c(C(=O)O)c1I)Nc1c(I)cc(I)c(C(=O)O)c1I
- insulin secretion stimulation [1]: -1.2% (inactive)
- viability decrease [2]: -15.2% (inactive)
- tube area decrease [3]: 5.5% (inactive)
- GLP1 secretion stimulation [4]: -3.5% (inactive)
- inhibition of viability [5]: -1.4% (inactive)
- viability decrease (inhibition) [6]: 7.4% (inactive)
- viability decrease (inhibition) [7]: -2.6% (inactive)
- inhibition [8]: 15.2% (inactive)

SMILES: Nc1nc2c(c(=O)[nH]1)N(C=O)C(CNc1ccc(C(=O)N[C@@H](CCC(=O)O)C(=O)O)cc1)CN2 (stereo not given in full)
- insulin secretion stimulation [1]: 3.9% (inactive)
- viability decrease [2]: 19.3% (inactive)
- tube area decrease [3]: 1.3% (inactive)
- GLP1 secretion stimulation [4]: 0.8% (inactive)
- inhibition of viability [5]: -11.6% (inactive)
- viability decrease (inhibition) [6]: 24.4% (inactive)
- viability decrease (inhibition) [7]: -9.9% (inactive)
- inhibition [8]: -1.29% (inactive)
- red/green cell ratio (normalised) [9]: 1.45 (inactive)
- normalised cell number [9, 15]: 0.95
- normalised cell number [9, 16]: 1.38

SMILES: CC(C)N=C(N)/N=C(\N)Nc1ccc(Cl)cc1
- insulin secretion stimulation [1]: -3.1% (inactive)
- viability decrease [2]: 14.7% (inactive)
- tube area decrease [3]: 1.9% (inactive)
- GLP1 secretion stimulation [4]: 5.1% (inactive)
- inhibition of viability [5]: 13.5% (inactive)
- viability decrease (inhibition) [6]: 67.6% (active)
- viability decrease (inhibition) [7]: 27.1% (inactive)
- inhibition [8]: 2.42% (inactive)
- red/green cell ratio (normalised) [9]: 1.08 (inactive)
- normalised cell number [9, 15]: 1.11
- normalised cell number [9, 16]: 1.2

SMILES: CC1(C)O[C@@H]2C[C@H]3[C@@H]4CCC5=CC(=O)CC[C@]5(C)[C@@]4(F)[C@@H](O)C[C@]3(C)[C@]2(C(=O)CCl)O1
- insulin secretion stimulation [1]: -0.7% (inactive)
- viability decrease [2]: -39% (inactive)
- tube area decrease [3]: 10.2% (inactive)
- GLP1 secretion stimulation [4]: -1.7% (inactive)
- inhibition of viability [5]: -4.27% (inactive)
- viability decrease (inhibition) [6]: 9.4% (inactive)
- viability decrease (inhibition) [7]: -22.2% (inactive)
- inhibition [8]: 12.4% (inactive)

SMILES: Nc1cc(-c2ccncc2)c[nH]c1=O
- insulin secretion stimulation [1]: 0.4% (inactive)
- viability decrease [2]: -33.1% (inactive)
- tube area decrease [3]: -25.6% (inactive)
- GLP1 secretion stimulation [4]: 0% (inactive)
- inhibition of viability [5]: -3.67% (inactive)
- viability decrease (inhibition) [6]: 15% (inactive)
- viability decrease (inhibition) [7]: -7.5% (inactive)
- inhibition [8]: -7.06% (inactive)

SMILES: Cc1c(Cl)cccc1Nc1ccccc1C(=O)O
- insulin secretion stimulation [1]: 2.1% (inactive)
- viability decrease [2]: -14.5% (inactive)
- tube area decrease [3]: -8.8% (inactive)
- GLP1 secretion stimulation [4]: 3.6% (inactive)
- inhibition of viability [5]: 35.6% (inactive)
- viability decrease (inhibition) [6]: 68.1% (active)
- viability decrease (inhibition) [7]: 93.6% (active)
- inhibition [8]: -12.8% (inactive)
- red/green cell ratio (normalised) [9]: 0.86 (inactive)
- normalised cell number [9, 15]: 1.08
- normalised cell number [9, 16]: 0.93

SMILES: Clc1ccccc1C(c1ccccc1)(c1ccccc1)n1ccnc1
- insulin secretion stimulation [1]: 0.9% (inactive)
- viability decrease [2]: 110% (active)
- tube area decrease [3]: 73.1% (active)
- GLP1 secretion stimulation [4]: 29.1% (active)
- inhibition of viability [5]: 113% (active)
- viability decrease (inhibition) [6]: 132% (active)
- viability decrease (inhibition) [7]: 101% (active)
- inhibition [8]: -6.11% (inactive)
- mean signal [10]: 209 (inactive)
- red/green cell ratio (normalised) [9]: 1.09 (inactive)
- normalised cell number [9, 15]: 1.31
- normalised cell number [9, 16]: 1.43
- AC50 [11]: 23.5 µM (active)
- outcome [12]: inactive
- outcome [13]: inactive
- outcome [14]: inactive

SMILES: CCn1cc(C(=O)O)c(=O)c2cc3c(cc21)OCO3
- insulin secretion stimulation [1]: -1.3% (inactive)
- viability decrease [2]: -16% (inactive)
- tube area decrease [3]: 12.1% (inactive)
- GLP1 secretion stimulation [4]: -1.5% (inactive)
- inhibition of viability [5]: -19.5% (inactive)
- viability decrease (inhibition) [6]: 8.3% (inactive)
- viability decrease (inhibition) [7]: 7.15% (inactive)
- inhibition [8]: 15.6% (inactive)
- red/green cell ratio (normalised) [9]: 1.09 (inactive)
- normalised cell number [9, 15]: 1.15
- normalised cell number [9, 16]: 1.25

SMILES: C[n+]1ccccc1/C=N/O
- insulin secretion stimulation [1]: 2.2% (inactive)
- viability decrease [2]: 15.7% (inactive)
- tube area decrease [3]: -4.4% (inactive)
- GLP1 secretion stimulation [4]: -3.1% (inactive)
- inhibition of viability [5]: 1.77% (inactive)
- viability decrease (inhibition) [6]: -3.4% (inactive)
- viability decrease (inhibition) [7]: 0.4% (inactive)
- inhibition [8]: -6.73% (inactive)
- mean signal [10]: 252 (inactive)
- red/green cell ratio (normalised) [9]: 0.85 (inactive)
- normalised cell number [9, 15]: 1.37
- normalised cell number [9, 16]: 1.16

SMILES: Nc1ncnc2nc[nH]c12
- insulin secretion stimulation [1]: -0.3% (inactive)
- viability decrease [2]: -4.6% (inactive)
- tube area decrease [3]: -30.5% (inactive)
- GLP1 secretion stimulation [4]: -1.7% (inactive)
- inhibition of viability [5]: -30.2% (inactive)
- viability decrease (inhibition) [6]: -59.6% (inactive)
- viability decrease (inhibition) [7]: -23.8% (inactive)
- inhibition [8]: 2.63% (inactive)
- red/green cell ratio (normalised) [9]: 1.1 (inactive)
- normalised cell number [9, 15]: 1.11
- normalised cell number [9, 16]: 1.22

SMILES: CC(=O)NCCCCCC(=O)O
- insulin secretion stimulation [1]: 1.2% (inactive)
- viability decrease [2]: -17.4% (inactive)
- tube area decrease [3]: -4.2% (inactive)
- GLP1 secretion stimulation [4]: -0.1% (inactive)
- inhibition of viability [5]: -1.55% (inactive)
- viability decrease (inhibition) [6]: 24.9% (inactive)
- viability decrease (inhibition) [7]: -11.9% (inactive)
- inhibition [8]: -3.52% (inactive)
- red/green cell ratio (normalised) [9]: 0.96 (inactive)
- normalised cell number [9, 15]: 0.98
- normalised cell number [9, 16]: 0.95
